Only some compounds are listed: those with a hit (about 8% of all), similar ones and a draw of the others.
Gal4-VP16 FLuc: VP16 counterscreen qHTS for inhibitors of ROR gamma transcriptional activity; hit rate 3.5% among 310,000; AID 2546, 2010; Drosophila S2 Gal4-VP16 UAS-luciferase, luminescence, 20 h; Potency, µM (doses to about 53.6 µM), without a hit: top-dose activity, negative = inhibition, usual class: inhibitors;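 note: Gal4-VP16 expression switched on by copper sulfate through the metallothionein promoter; potency is the fitted concentration of half-maximal effect; nearly all actives have a fitted effect of over 50% in size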
ELG1 DNA repair: qHTS screen for small molecules that inhibit ELG1-dependent DNA repair in human embryonic kidney (HEK293T) cells expressing luciferase-tagged ELG1; HEK293T ELG1-luciferase reporter, luminescence, 16 h; DNA damage induced by 5-fluorouridine; Potency, µM (highest dose often 46.1 µM), for the others: at the top dose activity change, negative = inhibition, hits mostly inhibitors; hit rate 2.3% among 330,000; note: potency is the fitted concentration of half-maximal effect; nearly all actives have a fitted effect of over 55% in size
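Quantitative HTS, concentration-response format. 2,000 cells/well co-treated with 5-fluorouridine and compound, 16 hr in 5% CO2 at 37 °C; ONE-Glo luminescence read after 30 min.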
FBPA coupling cs: qHTS Assay for Inhibitors of Fructose-1,6-bisphosphate Aldolase from Giardia Lamblia: Coupling assay counterscreen | coupling enzyme system counterscreen, AmpLite Red fluorescence | activity change, negative = inhibition, % at 58.2 µM, hits read low | hit rate 0.67% among 290,000 | AID 2472, 2010; in the data active = activity change below about -30%
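Coupling enzymes only (glyceraldehyde-3-phosphate) + compound, at 57.5 uM final, 10 min RT; add substrate/coupling/AmpLite Red mix, 20 min RT; fluorescence ex 525/em 598 nm. Actives flag coupling-system interference.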
TSHR antag: Antagonists of the Thyroid Stimulating Hormone Receptor: HTS campaign | TSHR-expressing cells, TSH-stimulated cAMP HTRF, 2 h; hits give low values | activity change, negative = inhibition, % at 11.5 µM | hit rate 0.2% among 330,000 | AID 504810, 2011;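 active = activity change below a set negative limit, meaning inhibition stronger than a set level, cut at about -70% in these data; inconclusive = activity change between two set negative limits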
Target sequence (P16473 whole entry, looked up): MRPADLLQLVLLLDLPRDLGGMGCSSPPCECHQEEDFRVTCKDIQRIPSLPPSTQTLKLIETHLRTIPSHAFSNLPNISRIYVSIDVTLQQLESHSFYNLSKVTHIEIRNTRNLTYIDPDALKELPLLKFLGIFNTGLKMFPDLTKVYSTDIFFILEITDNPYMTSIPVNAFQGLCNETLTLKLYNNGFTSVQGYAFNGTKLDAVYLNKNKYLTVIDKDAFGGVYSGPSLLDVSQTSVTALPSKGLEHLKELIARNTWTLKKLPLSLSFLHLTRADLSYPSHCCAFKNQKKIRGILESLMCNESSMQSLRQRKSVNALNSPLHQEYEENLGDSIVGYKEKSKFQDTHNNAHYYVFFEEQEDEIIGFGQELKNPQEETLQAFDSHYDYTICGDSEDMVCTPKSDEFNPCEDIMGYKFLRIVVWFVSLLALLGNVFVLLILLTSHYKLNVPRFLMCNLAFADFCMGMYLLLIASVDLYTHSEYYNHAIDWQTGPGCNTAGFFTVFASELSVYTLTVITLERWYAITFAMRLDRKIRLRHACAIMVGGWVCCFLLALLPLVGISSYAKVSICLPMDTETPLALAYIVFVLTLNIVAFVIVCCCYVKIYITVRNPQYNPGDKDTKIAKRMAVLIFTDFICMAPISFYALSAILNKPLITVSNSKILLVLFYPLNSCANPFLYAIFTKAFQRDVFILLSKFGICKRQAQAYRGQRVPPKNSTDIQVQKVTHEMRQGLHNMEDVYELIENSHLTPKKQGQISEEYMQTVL
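Antagonism was scored as loss of TSH-driven cAMP in TSHR cells, stimulated with 4nM TSH (EC80) for 2 hours at 37 deg C and detected by homogeneous HTRF competition immunoassay.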
RORgamma inh: qHTS for inhibitors of ROR gamma transcriptional activity. Drosophila S2 Gal4-RORgamma UAS-luciferase reporter, 20 h. Potency, µM (series often up to 53.6 µM), without a hit: top-dose activity change, negative = inhibition, actives largely listed as inhibitors. hit rate 5.4% among 310,000. AID 2551, 2010; note: potency is the fitted concentration of half-maximal effect; nearly all actives have a fitted effect of over 60% in size
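A Gal4/UAS one-hybrid system in insect cells: metallothionein-promoter Gal4–ROR gamma fusion plus Photinus luciferase reporter. Copper sulfate 700 uM final, 20 hr ambient incubation, luminescent detection after 10 min with reagent.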
* = called active by the depositor; u = inconclusive; x = not tested or not shown; [ ] = dose if it differs, or a comment. Unless noted, calls come from the whole dose curve; as a rule, active = well fitted curve in the direction sought with a large enough effect; inconclusive = small, poorly fitted or top-dose-only effect, or another doubt; inactive = no such curve, though single readings can be large; an effect the other way counts as inactive or inconclusive. % is set by controls: 0 for no effect and ±100 for the full control effect.

SMILES	Gal4-VP16 FLuc	ELG1 DNA repair	FBPA coupling cs	TSHR antag	RORgamma inh
Cc1c(C(=O)NCc2cccs2)oc2ccc(S(=O)(=O)N3CCOCC3)cc12	3%	10µM*	4	-5	32%
Cc1ccc2c(Cl)cc(Cl)c(OCC(=O)Nc3ccc(C)c(S(=O)(=O)N(C)C)c3)c2n1	7.1µM*	-12%	0	4	7.1µM*
COc1ccc(/C=N/NC(=S)Nc2cccc(C(=O)O)c2)cc1OC	-26%	12%	0	-1	u
O=C(CCCN1C(=O)/C(=C/c2ccccc2OC(F)F)SC1=S)Nc1cccnc1	x	21µM*	x	-19	x
COc1ccc(/C=C/C(=O)c2cc(F)ccc2OC(=O)c2ccccc2OC)cc1OC	u	u	-1	8	18%
N#C/C(=C\Nc1ccc2c(c1)OCCO2)c1nc2ccccc2[nH]1	5µM*	u	-9	-22	3.2µM*
Cc1cc(C)n(-c2nc(NC(C)(C)C)nc(NC(C)(C)C)n2)n1	u	u	x	-11	2µM*
COc1cc2[nH]c(=O)n(CCC(=O)N3CCN(c4cc(Cl)ccc4C)CC3)c(=O)c2cc1OC	u	8.2µM*	3	6	u
Cc1scc(-c2n[nH]c(=S)n2C(C)c2ccccc2)c1C (stereo not given)	7.1µM*	-1%	3	-3	4µM*
CCOc1ccccc1OCC(=O)OC(C)C(=O)Nc1ncc(Cl)cc1Cl (stereo not given)	x	0%	x	-4	x
COc1ccc(CC(=O)N2CCN(C(=O)c3ccco3)CC2)cc1	1%	8%	0	11	0%
Clc1cc(Cl)c(OCCCCn2cncn2)c(Cl)c1	2%	7%	4	-2	3%
CNC(=O)NC(=O)C(c1ccccc1)N(C)CC1COc2ccccc2O1 (stereo not given)	20%	6%	1	-9	2%
O=C1C(=O)c2ccccc2C(O)=C1CCCCl	u	18µM*	-50*	16	u
O=C(NC(=S)Nc1ccccc1Cl)c1ccco1	u	u	-5	50	13µM*
CC(=O)n1cc(/C=N/NC(=O)c2ccc([N+](=O)[O-])cc2)c2ccccc21	u	-2%	1	-9	3.5µM*
COc1ccc(C)cc1NC(=O)c1ccccc1N(C)S(=O)(=O)c1ccccc1	-13%	-23%	0	9	3%
Cc1cnc(CNc2nc(-c3ccc4c(c3)OCO4)nc3ccccc23)cn1	-15%	x	-4	x	33%
O=C(COC(=O)c1cc(-c2cccc(Br)c2)nc2ccccc12)NCC1CCCO1 (stereo not given)	-3%	16%	0	-13	36%
O=C(CSc1nnc(COc2ccc(Br)cc2)o1)NC1CCCCC1	6%	2%	2	-10	2%
NC(=O)C1CC2(NC(=O)NC2=O)c2cc(F)ccc2O1 (stereo not given)	4%	x	x	x	3%
COc1ccccc1CNc1ncncc1-c1ccc(C(=O)N(C)C)cc1	-13%	x	0	x	-15%
Cc1ccccc1/C=N/n1c(-c2ccccn2)n[nH]c1=S	-18%	4%	-6	-6	u
O=C(O)CC/C=C\CC[C@@H]1[C@@H](N2CCCCC2)[C@@H](O)C[C@@H]1OCc1ccc(-c2ccccc2)cc1	-2%	x	x	x	11%
Cc1cc(Cl)ccc1NC(=S)Nc1ccccn1	1.3µM*	u	1	4	1µM*
S=C(NCc1cccnc1)Nc1ccc2c(c1)OCO2	1%	9%	5	-5	-12%
O=C(O)c1nn(Cc2csc(-c3ccccc3)n2)c(=O)c2ccccc12	-19%	24%	-19	9	1%
COc1cc(C(=O)Nc2cccc(NC(=O)c3cccs3)c2)cc(OC)c1OC	-4%	8.2µM*	4	-8	u

Assay outcomes (PubChem)
